According to PubChem BioAssay (NCI):
This is part of a sample that, as a whole, favours compounds with a hit. Of some 83,000 tested, about 20% had one in any assay.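 Single-dose data. Exposure time 48 hours. Values below 10 considered active.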 Active and inactive are the calls of the source.

Experiments:
Assay in all cases: NCI-60 one-dose screen, 48 h (100 = growth as untreated, 0 = no growth, -100 = all killed)
Conditions in all cases: 10 µM unless noted
[1] = test system: SK-MEL-2 melanoma
[2] = test system: EKVX NSCLC
[3] = test system: SN12C renal
[4] = test system: UO-31 renal
[5] = test system: TK-10 renal
[6] = test system: ACHN renal
[7] = test system: CAKI-1 renal
[8] = test system: A498 renal
[9] = test system: CCRF-CEM leukemia
[10] = test system: MOLT-4 leukemia

Measured: growth

Cc1nn(C)c2ncnc(N/N=C/c3cccc(O)c3O)c12
active: [2] 6.94% | [3] 7.54% | [4] -13.4% | [6] 4.41% | [7] 6.5% | [9] -16.7% | [10] 3.79%
inactive: [1] 31.5% | [5] 28.7% | [8] 26.6%

O=C(Nc1cc(Cl)cc(Cl)c1)Oc1c(Cl)c(Cl)c(Cl)c(Cl)c1Cl
inactive: [1] 64% | [2] 64.2% | [3] 71.2% | [4] 58.4% | [5] 113% | [6] 65.8% | [7] 68.1% | [8] 19.6% | [9] 47.7% | [10] 63.5%

COc1ccc(C/C(C)=C(\c2ccc(Cl)cc2)c2ccc(OCCCN(C)C)cc2)cc1
inactive: [1] 111% | [2] 94.1% | [3] 78.8% | [4] 62.4% | [5] 86.7% | [6] 90% | [7] 87.3% | [8] 114% | [9] 56.9% | [10] 40.9%

C=C1SC(=Nc2ccccc2Cl)N(C(=O)c2sc3ccccc3c2Cl)C1(C)C
inactive: [1] 151% | [2] 54.4% | [3] 78.9% | [4] 107% | [5] 107% | [6] 46.1% | [7] 49% | [8] 90.5% | [9] 19.8% | [10] 20.3%

N#Cc1c(-c2ccccc2)cc(-c2ccccc2)n(CCCCC(=O)NO)c1=O
inactive: [1] 40.6% | [2] 30.6% | [3] 23.2% | [5] 28.4% | [8] 13.2% | [9] 11.9% | [10] 11.4%
active: [4] -51.6% | [6] 2.83% | [7] 1%

CCN(CC)CCOc1ccc2ccc(=O)oc2c1
inactive: [1] 103% | [2] 105% | [3] 100% | [4] 82.9% | [5] 97.7% | [6] 97% | [7] 90.9% | [8] 98.5%
active: [9] 3.66% | [10] 4.48%

COc1ccc(-c2nc3ccc(C)cc3c3c2c(=O)n(C)c(=O)n3C)cc1OC
inactive: [1] 123% | [2] 102% | [3] 98% | [4] 106% | [5] 106% | [6] 97.7% | [7] 88.4% | [8] 94% | [9] 92.3% | [10] 101%

O=C1c2cccnc2C(=O)c2c1c(C(=O)OCCc1ccccn1)c1ccccn21
active: [1] -35.4% | [3] -33.4% | [4] -48.7% | [5] -43.9% | [6] -48.5% | [7] 8.74% | [8] -57% | [9] -14.1% | [10] -0.142%
inactive: [2] 25.4%

COc1cc2c(cc1OCCCN1CCN(C(=S)SCCC(C#N)(c3ccccc3)c3ccccc3)CC1)N=C[C@@H]1CCCN1C2=O
active: [1] -80% | [2] -95.6% | [3] -43.9% | [4] 4.62% | [5] -59.7% | [6] -46.1% | [7] -44.1% | [8] -100% | [9] -35% | [10] -8.92%

CCCCCc1ccc(S(=O)(=O)Nc2ccc3nc(N)oc3c2)cc1
inactive: [1] 101% | [2] 33.2% | [3] 58.8% | [4] 35.8% | [5] 84.6% | [6] 60.3% | [7] 51.1% | [8] 32.6% | [9] 51.8% | [10] 37.1%

Cc1oc(-c2ccc(Cl)cc2)nc1C1=NN(C(=O)c2ccncc2)C(c2ccccc2)C1 (stereo not given)
inactive: [1] 97.2% | [2] 95.8% | [3] 88.7% | [4] 59.5% | [5] 114% | [6] 92% | [7] 76% | [8] 78% | [9] 93.4% | [10] 77.1%

C#COc1cccc(Nc2ncnc3cc(NC(=O)[C@H](C)Cl)ccc23)c1
active: [1] 9.63% [6.25 µM] | [5] 9.65% [6.25 µM] | [8] 2.08% [6.25 µM]
inactive: [2] 20.3% [6.25 µM] | [3] 10.6% [6.25 µM] | [4] 27.1% [6.25 µM] | [6] 17.1% [6.25 µM] | [7] 26.2% [6.25 µM] | [9] 102% [6.25 µM] | [10] 98.6% [6.25 µM]

COC(=O)c1c2c(c[n+]([O-])c1C)C(=O)C=C(NCc1ccccc1)C2=O
active: [1] -70.8% | [2] -98.8% | [3] -91.5% | [4] -100% | [5] -82.4% | [6] -89.7% | [7] -98.2% | [8] -99.3% | [9] 0.673% | [10] -44.3%

Nc1nc2ccccc2c2c(=O)c3cc(Cl)ccc3sc12
inactive: [1] 106% | [2] 91.4% | [3] 94.9% | [4] 86.6% | [5] 109% | [6] 99.8% | [7] 87.8% | [8] 107% | [9] 101% | [10] 105%

Fc1cccc(CNc2c3ccccc3nc3ccccc23)c1
inactive: [1] 81.4% | [2] 32% | [3] 32.8% | [4] 24% | [5] 64.1% | [6] 17.1% | [7] 27% | [9] 46.3% | [10] 14.9%
active: [8] -12.6%

CNC(=O)c1cc(Oc2ccc3c(c2)sc2nc(-c4ccc(NC(=O)[C@@H](NC(=O)OC)C(C)C)cc4)cn23)ccn1
inactive: [1] 59.6% | [2] 66.3% | [3] 72.2% | [4] 52.5% | [5] 85.4% | [6] 83.3% | [7] 77.1% | [8] 68.5% | [9] 23.5% | [10] 23.8%

COc1ccc(C(O)c2cc3c(N)c(C(=O)Nc4cccc5ccccc45)sc3nc2C)cc1 (stereo not given)
active: [8] -13.1%
inactive: [1] 35.8% | [2] 41.8% | [3] 14.4% | [4] 25.8% | [5] 63.8% | [6] 22% | [7] 15.5% | [9] 13.2% | [10] 10.9%

Cc1cccc(NC(=O)Cn2cc(CN3CCN(c4ccnc5cc(Cl)ccc45)CC3)nn2)c1
inactive: [1] 108% | [2] 87.7% | [3] 93.8% | [4] 65.7% | [5] 102% | [6] 82.9% | [7] 72.7% | [8] 84.3%
active: [9] -32.9% | [10] 5.76%

COc1nc(/C=C\Nc2ccc3c(c2)OCCOCCOCCOCCO3)nc(OC)n1
inactive: [1] 108% | [2] 91.8% | [3] 93.2% | [4] 79.5% | [5] 81.9% | [6] 99.8% | [7] 93.1% | [8] 75.7% | [9] 118% | [10] 107%

CCn1cc(C(=O)N/N=C/c2ccccc2)c(=O)c2cc(F)c(N3CCNC(C)C3)c(F)c21 (stereo not given)
active: [9] -52.1% | [10] -24.5%
inactive: [1] 93.4% | [2] 34.3% | [3] 61.7% | [4] 47.5% | [5] 82.7% | [6] 56.8% | [7] 45.8% | [8] 99.6%

Cc1nc([P+](c2ccccc2)(c2ccccc2)c2ccccc2)c(N2CCCCC2)o1
inactive: [1] 41.2% | [2] 63.4% | [3] 35% | [4] 97% | [5] 53.6% | [6] 87.6% | [7] 78% | [8] 34.6% | [9] 21.2% | [10] 28.8%

O=C(O)c1cn(C2CC2)c2cc(N3CCN(C(=O)N/N=C/c4cccc5ccccc45)CC3)c(F)cc2c1=O
inactive: [1] 101% | [2] 102% | [3] 96.6% | [4] 80.1% | [5] 94.1% | [6] 101% | [7] 90.1% | [8] 86.1% | [9] 112% | [10] 100%

COc1ccc(NC(=O)c2ccc(Nc3ncnc4c3cnn4-c3cccc(F)c3)cc2)cc1
inactive: [1] 104% | [2] 101% | [3] 95.7% | [4] 88.6% | [5] 103% | [6] 99.6% | [7] 90.8% | [8] 57.3% | [9] 97.2% | [10] 100%

O=C(N/N=C/c1ccc(Cl)cc1)c1ccc(NC(=O)c2ccccn2)cc1
inactive: [1] 78.7% | [2] 68.2% | [3] 38.2% | [5] 47.3% | [7] 41.2% | [8] 81.2% | [9] 91% | [10] 79.5%
active: [4] 0.719% | [6] -0.994%

COC(=O)c1ccc2c(c1)c1c(C)c3cnccc3c(C)c1n2C
active: [1] -56.2% | [2] -7.49% | [3] -3.93% | [4] -45.7% | [5] -15.5% | [6] -27.7% | [7] -10.2% | [8] -84.3% | [9] 6.83% | [10] 2.75%

O=C1CCC(C(=O)N/N=C/c2cc(F)ccc2F)N1 (stereo not given)
inactive: [1] 97.8% | [2] 100% | [3] 96.6% | [4] 92.4% | [5] 104% | [6] 100% | [7] 98% | [8] 106% | [9] 103% | [10] 101%

COc1cc(/C=C/c2cn[nH]c2-c2ccc(C)cc2)cc(OC)c1OC
active: [1] 2.13%
inactive: [2] 47.8% | [3] 51.2% | [4] 45.9% | [5] 66% | [6] 49.4% | [7] 32.6% | [8] 33.8% | [9] 24.8% | [10] 22.8%
